This passage reports outcome and Potency results from PubChem BioAssay (NCATS).

Structures are written as SMILES. Results filed as inconclusive are left out. Active and inactive are the calls of the source. Unless noted, the call rests on the fitted dose curve; in most records, active means well fitted curve in the direction sought with a large enough effect; inconclusive means small, poorly fitted or top-dose-only effect, or another doubt; inactive means no such curve, though single readings can be large; an effect the other way counts as inactive or inconclusive.

Test [1] concerns the target Luciferin 4-monooxygenase (Photinus pyralis) (UniProt P08659). The test can be described thus: Biochemical firefly luciferase enzyme assay for NPC (AID 624030).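 Further: purified P. pyralis luciferase at 10 nM with luciferin and ATP substrate; nearly all actives have a fitted effect of over 70% in size.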 The gist of the method: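 Direct inhibition of firefly luciferase enzyme (10 nM final, 50 mM Tris Acetate) assessed by luminescence within 5 minutes. Percent activity scaled between DMSO and PTC124 positive control, with concentration-effect curves classified by fit quality and response.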

A short description of test [2]: S16 Schwann cell PMP22 intronic element firefly luciferase assay (AID 624032). Further: nearly all actives have a fitted effect of over 30% in size. Further: potency means the concentration at half of the fitted maximal effect. In outline:
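Luciferase reporter of PMP22 intronic-element expression in stably transfected S16 rat Schwann cells, read by ONE-Glo luminescence after 24 h compound exposure at 37 C. Activity scaled between DMSO (0%) and positive-control PTC124; concentration-effect curves quality-classified.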

A short description of test [3]: S16 Schwann cell PMP22 intronic element beta-lactamase assay (AID 624044; calls by dose curve; further: nearly all actives have a fitted effect of over 15% in size). In outline:
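Beta-lactamase reporter under a PMP22 intronic regulatory element in stable S16 rat Schwann cells; 24 h compound exposure. 460 nm blue signal normalized between DMSO (0%) and potassium clavulanate, with 535 nm FRET tracking viability; curves classed by r2 and response.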

The test system of test [4] is CP262. The test can be described thus: qHTS profiling for inhibitors of Plasmodium falciparum proliferation (AID 504749). Further: nearly all actives have a fitted effect of over 60% in size. Further: potency means the concentration at half of the fitted maximal effect. As to conditions: P. falciparum in erythrocytes, SYBR Green DNA, 72 h; series mostly up to 28.7 µM. In outline:
(§1)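 SYBR Green fluorescence of parasite DNA, read after lysis and overnight dark incubation, measured growth over 72 h in erythrocyte culture at 0.3% parasitemia and 2.5% hematocrit. Data normalised to DMSO and 0.29 uM artemisinin, with plate-drift correction.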
(In general: In qHTS, concentration-response curves come from the screen itself.)

Test [5] deals with CP315. The description is as above. As to conditions: P. falciparum in erythrocytes, SYBR Green DNA, 72 h; series mostly up to 28.7 µM. In outline:
as §1

The test system of test [6] is CP325. The description is as above. As to conditions: P. falciparum in erythrocytes, SYBR Green DNA, 72 h; series mostly up to 28.7 µM. In outline:
as §1

Test [7] concerns DIV14. The test is described as above. Particulars: P. falciparum in erythrocytes, SYBR Green DNA, 72 h; series mostly up to 28.7 µM. The gist of the method: as §1
Test [8] deals with DIV17. The description is as above. Particulars: P. falciparum in erythrocytes, SYBR Green DNA, 72 h; series mostly up to 28.7 µM. The gist of the method:
as §1

Test [9] concerns ICS. Described as above. Particulars: P. falciparum in erythrocytes, SYBR Green DNA, 72 h; series mostly up to 28.7 µM. In outline:
as §1

Test [10] relates to N140. The test is described as above. As to conditions: P. falciparum in erythrocytes, SYBR Green DNA, 72 h; series mostly up to 28.7 µM. In outline: as §1
Test [11] concerns AS120. The test is described as above. Particulars: P. falciparum in erythrocytes, SYBR Green DNA, 72 h; series mostly up to 28.7 µM. In outline:
as §1

The test system of test [12] is C2A. Described as above. Particulars: P. falciparum in erythrocytes, SYBR Green DNA, 72 h; series mostly up to 28.7 µM. The gist of the method: as §1
Test [13] deals with CP191. The test is described as above. Particulars: P. falciparum in erythrocytes, SYBR Green DNA, 72 h; series mostly up to 28.7 µM. In outline:
as §1

Test [14] concerns CP237. Described as above. As to conditions: P. falciparum in erythrocytes, SYBR Green DNA, 72 h; series mostly up to 28.7 µM. The gist of the method:
as §1

Test [15] has as its system CP250. The test is described as above. As to conditions: P. falciparum in erythrocytes, SYBR Green DNA, 72 h; series mostly up to 28.7 µM. The gist of the method:
as §1

Test [16] relates to CP256. The test is described as above. As to conditions: P. falciparum in erythrocytes, SYBR Green DNA, 72 h; series mostly up to 28.7 µM. The gist of the method: as §1
The test system of test [17] is DIV30. Described as above. Particulars: P. falciparum in erythrocytes, SYBR Green DNA, 72 h; series mostly up to 28.7 µM. The gist of the method:
as §1

For test [18], the system named is P94_40. Described as above. As to conditions: P. falciparum in erythrocytes, SYBR Green DNA, 72 h; series mostly up to 28.7 µM. The gist of the method:
as §1

Test [19] deals with PC49. The description is as above. As to conditions: P. falciparum in erythrocytes, SYBR Green DNA, 72 h; series mostly up to 28.7 µM. The gist of the method: as §1
Test [20] concerns TAB113. The description is as above. As to conditions: P. falciparum in erythrocytes, SYBR Green DNA, 72 h; series mostly up to 28.7 µM. The gist of the method:
as §1

Sequence of Luciferin 4-monooxygenase (Photinus pyralis) (P08659 whole entry, looked up): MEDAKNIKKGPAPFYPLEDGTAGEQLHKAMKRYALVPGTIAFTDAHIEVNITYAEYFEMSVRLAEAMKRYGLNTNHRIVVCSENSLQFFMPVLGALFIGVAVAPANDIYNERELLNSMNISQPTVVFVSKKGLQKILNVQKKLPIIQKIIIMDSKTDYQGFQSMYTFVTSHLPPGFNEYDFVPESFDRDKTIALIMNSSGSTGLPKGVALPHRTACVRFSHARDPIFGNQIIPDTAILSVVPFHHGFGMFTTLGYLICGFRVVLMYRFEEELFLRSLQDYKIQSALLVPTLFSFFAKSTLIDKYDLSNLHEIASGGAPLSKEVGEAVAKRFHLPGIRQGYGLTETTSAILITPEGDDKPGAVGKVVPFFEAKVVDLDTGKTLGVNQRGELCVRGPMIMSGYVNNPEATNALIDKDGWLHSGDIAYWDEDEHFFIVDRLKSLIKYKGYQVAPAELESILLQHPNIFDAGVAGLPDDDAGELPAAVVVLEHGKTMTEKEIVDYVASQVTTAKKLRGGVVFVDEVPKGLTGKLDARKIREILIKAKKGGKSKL

For the molecule `CCc1ccc2c(c1)N(C[C@H](C)CN(C)C)c1ccccc1S2`, the outcome in test [1] and in test [3] was inactive. Further, the Potency entry in [2], in test [4], in test [5], in [6] and in [10] was “inactive” each time. Also, the Potency in [7] was 8.49 µM (active); in [8], 6.01 µM (active); in test [9], 7.94 µM (active).

As for `OC[C@H](S)CS`, the Potency is 7.21 µM (active) in test [2]; 2.24 µM (active) in [14]; 12 µM (active) in [7]; 3.38 µM (active) in test [8]; 2.24 µM (active) in test [9]. Further, the Potency result in test [11], in test [12], in test [13], in test [15], in test [16] and in test [5] was “inactive” in each case. The Potency entry in test [17], in [18], in test [19] and in test [20] was “inactive” throughout.

For the molecule `O=C(O)[C@@H](S)[C@H](S)C(=O)O`, the result in test [1] and in test [3] was inactive. The Potency in test [11] is 5.62 µM (active); in [12] it was 7.08 µM (active); in test [13] it was 8.91 µM (active); in [14], 7.08 µM (active); in [15], 7.08 µM (active); in test [16] it was 7.94 µM (active). For the same molecule, the Potency in [4] was 6.75 µM (active); in test [5], 15.1 µM (active); in [6], 9.53 µM (active); in test [7], 8.49 µM (active); in [8], 13.5 µM (active); in test [17] it was 6.75 µM (active). For the same molecule, the Potency in test [9] is 8.91 µM (active); in [10], 7.94 µM (active); in [18] it was 4.47 µM (active); in [19] it was 11.2 µM (active); in [20], 11.2 µM (active).

Regarding `N[C@H](COP(=O)(O)O)C(=O)O`, the molecule was classed as inactive in [1] and in test [3]. For the same molecule, the Potency entry in test [2], in test [11], in [12], in test [13], in test [14] and in [15] was “inactive” in each case. In addition, the Potency entry in [16], in test [4], in test [5], in test [6], in test [7] and in [8] was “inactive” throughout. Moreover, the Potency result in [17], in [9], in test [10], in test [18], in [19] and in test [20] was “inactive” in each case.

With `COc1cc2nc(N(C)CCCNC(=O)[C@@H]3CCCO3)nc(N)c2cc1OC`, the outcome in [1] and in test [3] was inactive. Besides, the Potency result in [2], in test [11], in test [12], in [13], in [14] and in test [15] was “inactive” in each case. Further, the Potency result in test [16], in test [4], in test [5], in [6], in test [7] and in test [8] was “inactive” throughout. Besides, the Potency entry in test [17], in test [9], in test [10], in test [18], in test [19] and in test [20] was “inactive” in each case.

As for `CC(=O)N1CCN(c2ccc(OC[C@@H]3CO[C@@](Cn4ccnc4)(c4ccc(Cl)cc4Cl)O3)cc2)CC1`, the molecule was called inactive in test [1] and in [3]. In addition, the Potency result in test [2], in [11], in [12], in test [13], in [14] and in test [15] was “inactive” each time. The Potency result in [16], in test [4], in test [6], in test [17], in [10] and in test [18] was “inactive” throughout. Further, the Potency result in [19] and in [20] was “inactive” each time.

Take `C[N+]1(C)[C@@H]2CC(OC(=O)[C@@H](CO)c3ccccc3)C[C@@H]1[C@H]1O[C@H]12` (stereo not given in full): the outcome in [1] and in [3] was inactive. The Potency result in test [2], in test [11], in test [12], in [13], in [14] and in test [15] was “inactive” throughout. Moreover, the Potency result in [16], in test [4], in test [5], in [6], in test [7] and in test [8] was “inactive” throughout. Also, the Potency result in test [17], in test [9], in [10], in test [18], in [19] and in test [20] was “inactive” in each case.
